# Results published in PubChem BioAssay (EPA / NIEHS).
# “And” between values parts separate entries of the source, which are not always exact repeats. Equal entries are not always repeated. Records with an inconclusive call do not appear. The source holds several records for some structures; these can differ, active in one and inactive in another. The source made the active and inactive calls. Rule for the calls, unless noted: active = hit-call score of the fitted dose curve at least 0.9, where 1 is the maximum; inactive = score below 0.9.
# Legend:
# [1] = target: Glucocorticoid receptor (Homo sapiens) (UniProt P04150); experiment: ATG_GR_TRANS: Attagene TRANS-FACTORIAL HepG2 Assay for human Glucocorticoid Receptor (GR) (AID 2282978; active = hit-call score of the fitted dose curve at least 0.9, where 1 is the maximum;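 note: activators score as hits since higher reporter transcript over DMSO is fitted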); conditions: HepG2 Attagene TRANS GR reporter, mRNA transcription
# Glucocorticoid receptor (Homo sapiens), sequence (P04150 whole entry, looked up): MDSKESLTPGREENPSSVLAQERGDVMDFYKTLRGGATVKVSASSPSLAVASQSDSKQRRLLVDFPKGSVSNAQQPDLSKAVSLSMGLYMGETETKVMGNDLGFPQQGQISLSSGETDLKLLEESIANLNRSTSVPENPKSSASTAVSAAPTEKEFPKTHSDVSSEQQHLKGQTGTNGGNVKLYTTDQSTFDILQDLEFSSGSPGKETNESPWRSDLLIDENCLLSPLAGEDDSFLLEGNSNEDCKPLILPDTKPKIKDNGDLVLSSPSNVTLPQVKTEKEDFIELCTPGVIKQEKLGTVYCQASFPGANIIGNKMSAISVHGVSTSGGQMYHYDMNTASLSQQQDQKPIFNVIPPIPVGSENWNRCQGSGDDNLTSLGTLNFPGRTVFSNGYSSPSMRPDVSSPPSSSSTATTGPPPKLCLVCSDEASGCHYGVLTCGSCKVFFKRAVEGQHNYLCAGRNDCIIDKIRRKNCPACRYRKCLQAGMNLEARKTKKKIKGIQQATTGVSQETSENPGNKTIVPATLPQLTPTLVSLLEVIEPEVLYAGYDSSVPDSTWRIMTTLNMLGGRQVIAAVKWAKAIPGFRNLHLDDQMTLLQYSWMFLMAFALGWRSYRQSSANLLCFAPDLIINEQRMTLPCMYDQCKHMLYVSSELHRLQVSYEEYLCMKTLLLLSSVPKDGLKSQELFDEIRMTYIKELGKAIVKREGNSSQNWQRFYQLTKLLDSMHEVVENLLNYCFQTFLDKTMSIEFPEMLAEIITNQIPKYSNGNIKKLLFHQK
# Summary of the method: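 After 24 h incubation with test chemical, transfected HepG2 cells were lysed for RNA; reporter cDNA was amplified, FAM-labelled, HpaI-digested and sized on a capillary analyser. Signal gain relative to DMSO was scored.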
# [2] = target: Oxysterols receptor LXR-alpha (Homo sapiens) (UniProt Q13133); experiment: ATG_LXRa_TRANS: Attagene TRANS-FACTORIAL HepG2 Assay for human Liver X Receptor alpha (LXRa) (AID 2282980; active = hit-call score of the fitted dose curve at least 0.9, where 1 is the maximum); conditions: HepG2 Attagene TRANS reporter, LXRa transactivation
# Oxysterols receptor LXR-alpha (Homo sapiens), sequence (Q13133 whole entry, looked up, the tested form may be a part): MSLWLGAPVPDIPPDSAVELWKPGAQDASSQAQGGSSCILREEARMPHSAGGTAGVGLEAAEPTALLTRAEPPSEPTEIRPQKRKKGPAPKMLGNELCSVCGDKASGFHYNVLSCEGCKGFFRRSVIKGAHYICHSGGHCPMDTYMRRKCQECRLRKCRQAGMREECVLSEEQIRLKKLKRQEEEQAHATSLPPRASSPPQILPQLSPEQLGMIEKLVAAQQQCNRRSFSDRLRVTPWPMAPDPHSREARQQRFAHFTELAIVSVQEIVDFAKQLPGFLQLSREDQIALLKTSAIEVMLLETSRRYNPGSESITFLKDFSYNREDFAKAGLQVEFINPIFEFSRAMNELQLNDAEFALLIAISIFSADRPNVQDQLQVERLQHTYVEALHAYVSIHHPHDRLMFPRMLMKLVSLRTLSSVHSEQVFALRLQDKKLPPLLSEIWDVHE
# Summary of the method: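 Read-out: reporter transcript levels by RT-PCR plus capillary electrophoresis, fluorescence intensity. Transiently transfected HepG2, exogenous NR-GAL4 chimera, GAL4-UAS reporters; 24 h compound exposure. Activity = increase over DMSO negative control.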
# [3] = target: Oxysterols receptor LXR-beta (Homo sapiens) (UniProt P55055); experiment: ATG_LXRb_TRANS: Attagene TRANS-FACTORIAL HepG2 Assay for human Liver X Receptor beta (LXRb) (AID 2282981; active = hit-call score of the fitted dose curve at least 0.9, where 1 is the maximum); conditions: HepG2 Attagene TRANS GAL4-LXRb reporter, mRNA
# Oxysterols receptor LXR-beta (Homo sapiens), sequence (P55055 whole entry, looked up, the tested form may be a part): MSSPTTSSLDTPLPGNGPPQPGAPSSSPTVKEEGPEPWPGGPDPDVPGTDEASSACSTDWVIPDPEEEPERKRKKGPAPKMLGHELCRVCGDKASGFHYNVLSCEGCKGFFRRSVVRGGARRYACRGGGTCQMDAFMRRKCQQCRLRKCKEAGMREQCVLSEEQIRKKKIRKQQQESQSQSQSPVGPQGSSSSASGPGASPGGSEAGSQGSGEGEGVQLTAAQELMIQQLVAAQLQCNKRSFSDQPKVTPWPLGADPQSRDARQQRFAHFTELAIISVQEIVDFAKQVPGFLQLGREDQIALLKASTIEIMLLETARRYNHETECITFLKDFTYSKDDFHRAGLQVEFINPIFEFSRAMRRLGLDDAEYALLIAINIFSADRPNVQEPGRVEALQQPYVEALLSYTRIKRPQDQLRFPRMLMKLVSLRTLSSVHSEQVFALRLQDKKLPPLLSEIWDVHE
# Summary of the method: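 Transient transfection HepG2 (multiplexed RTUs, GAL4-UAS); NR-Gal4 chimera; 24 h exposure; RNA → RT-PCR → 6-FAM primer extension → HpaI → CE; increase vs DMSO.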
# [4] = target: Hepatocyte nuclear factor 4-alpha (Homo sapiens) (UniProt P41235); experiment: ATG_HNF4a_TRANS: Attagene TRANS-FACTORIAL HepG2 Assay for human Hepatocyte Nuclear Factor 4 alpha (HNF4a) (AID 2282982; active = hit-call score of the fitted dose curve at least 0.9, where 1 is the maximum); conditions: HepG2 HNF4a transactivation reporter, mRNA readout
# Hepatocyte nuclear factor 4-alpha (Homo sapiens), sequence (P41235 whole entry, looked up, the tested form may be a part): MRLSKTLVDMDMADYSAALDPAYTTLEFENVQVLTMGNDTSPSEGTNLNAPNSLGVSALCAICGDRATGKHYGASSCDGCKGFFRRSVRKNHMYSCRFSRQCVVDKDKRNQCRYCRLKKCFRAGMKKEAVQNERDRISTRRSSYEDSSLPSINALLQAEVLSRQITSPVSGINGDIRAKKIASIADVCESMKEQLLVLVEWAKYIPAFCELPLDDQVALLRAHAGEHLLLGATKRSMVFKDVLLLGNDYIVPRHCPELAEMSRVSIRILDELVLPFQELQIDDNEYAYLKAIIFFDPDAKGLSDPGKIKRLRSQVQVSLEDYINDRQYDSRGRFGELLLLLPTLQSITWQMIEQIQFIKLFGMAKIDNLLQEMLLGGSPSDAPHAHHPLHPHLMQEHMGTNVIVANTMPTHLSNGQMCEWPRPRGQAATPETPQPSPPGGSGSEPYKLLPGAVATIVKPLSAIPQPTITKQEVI
# Summary of the method: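 Readout is fluorescent reporter-transcript fragments resolved by capillary electrophoresis after RT-PCR from HepG2 cells dosed for 24 h. Cells carried transfected GAL4-UAS reporter constructs measuring exogenous NR-GAL4 chimera activity; DMSO served as baseline.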
# [5] = ATG_M_06_TRANS: Attagene TRANS-FACTORIAL HepG2 Assay for M06 Transcription Factor (Internal Marker) (AID 2282983; active = hit-call score of the fitted dose curve at least 0.9, where 1 is the maximum); conditions: HepG2 Attagene TRANS M06 internal marker reporter
# Summary of the method: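 After a 24 h chemical treatment of transfected HepG2, RNA underwent DNase I treatment, reverse transcription and reporter-specific PCR; labelled, HpaI-digested products were sized by capillary electrophoresis. Signal increase relative to DMSO defined activity.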
# [6] = ATG_M_32_TRANS: Attagene TRANS-FACTORIAL HepG2 Assay for M32 Transcription Factor (Internal Marker) (AID 2282984; active = hit-call score of the fitted dose curve at least 0.9, where 1 is the maximum;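 note: transcript level of a background control reporter unit measured by RT-PCR and capillary electrophoresis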); conditions: HepG2 Attagene TRANS M32 internal marker reporter
# Summary of the method: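 Measures reporter mRNA induction in human HepG2 liver cells after 24 h chemical treatment. Transcripts from transiently transfected GAL4-UAS reporter units are amplified, fluorescently labelled and sized by capillary electrophoresis; gain of signal relative to DMSO.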
# [7] = target: Nuclear receptor subfamily 4 group A member 2 (Homo sapiens) (UniProt P43354); experiment: ATG_NURR1_TRANS: Attagene TRANS-FACTORIAL HepG2 Assay for human Nuclear Receptor Related Protein 1 (NURR1) (AID 2282985; active = hit-call score of the fitted dose curve at least 0.9, where 1 is the maximum); conditions: HepG2 Attagene TRANS reporter, mRNA readout
# Nuclear receptor subfamily 4 group A member 2 (Homo sapiens), sequence (P43354 whole entry, looked up, the tested form may be a part): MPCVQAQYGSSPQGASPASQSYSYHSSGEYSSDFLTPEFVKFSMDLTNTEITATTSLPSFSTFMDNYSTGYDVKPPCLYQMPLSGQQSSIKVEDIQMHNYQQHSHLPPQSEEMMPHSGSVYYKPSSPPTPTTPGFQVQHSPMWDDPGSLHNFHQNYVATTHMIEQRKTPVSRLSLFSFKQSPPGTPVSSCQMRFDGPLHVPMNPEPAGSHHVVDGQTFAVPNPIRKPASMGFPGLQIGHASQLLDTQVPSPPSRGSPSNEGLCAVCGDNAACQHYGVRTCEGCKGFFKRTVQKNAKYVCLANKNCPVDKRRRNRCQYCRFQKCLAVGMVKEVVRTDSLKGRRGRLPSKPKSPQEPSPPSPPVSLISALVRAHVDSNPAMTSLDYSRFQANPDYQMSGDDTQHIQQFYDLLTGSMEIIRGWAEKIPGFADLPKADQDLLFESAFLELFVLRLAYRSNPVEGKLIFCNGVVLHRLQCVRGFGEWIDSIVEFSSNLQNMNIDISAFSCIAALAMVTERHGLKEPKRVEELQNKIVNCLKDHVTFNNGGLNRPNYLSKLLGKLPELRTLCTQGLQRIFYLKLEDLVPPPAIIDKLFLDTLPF
# Summary of the method: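 Transient transfection of HepG2, human liver cells, with multiple GAL4-UAS reporter transcription units. Cells dosed 24 h, RNA isolated, reverse-transcribed, PCR-amplified, FAM-labelled, HpaI-digested, sized by capillary electrophoresis. DMSO served as negative control.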
# [8] = target: Transcriptional activator Myb (Homo sapiens) (UniProt P10242); experiment: ATG_Myb_CIS: Attagene CIS-FACTORIAL HepG2 Assay for human Myeloblastosis (Myb) Proto-Oncogene Transcription Factor (AID 2282986); conditions: HepG2 Attagene CIS-FACTORIAL Myb reporter transcription; actives raise or lower the signal
# Transcriptional activator Myb (Homo sapiens), sequence (P10242 whole entry, looked up): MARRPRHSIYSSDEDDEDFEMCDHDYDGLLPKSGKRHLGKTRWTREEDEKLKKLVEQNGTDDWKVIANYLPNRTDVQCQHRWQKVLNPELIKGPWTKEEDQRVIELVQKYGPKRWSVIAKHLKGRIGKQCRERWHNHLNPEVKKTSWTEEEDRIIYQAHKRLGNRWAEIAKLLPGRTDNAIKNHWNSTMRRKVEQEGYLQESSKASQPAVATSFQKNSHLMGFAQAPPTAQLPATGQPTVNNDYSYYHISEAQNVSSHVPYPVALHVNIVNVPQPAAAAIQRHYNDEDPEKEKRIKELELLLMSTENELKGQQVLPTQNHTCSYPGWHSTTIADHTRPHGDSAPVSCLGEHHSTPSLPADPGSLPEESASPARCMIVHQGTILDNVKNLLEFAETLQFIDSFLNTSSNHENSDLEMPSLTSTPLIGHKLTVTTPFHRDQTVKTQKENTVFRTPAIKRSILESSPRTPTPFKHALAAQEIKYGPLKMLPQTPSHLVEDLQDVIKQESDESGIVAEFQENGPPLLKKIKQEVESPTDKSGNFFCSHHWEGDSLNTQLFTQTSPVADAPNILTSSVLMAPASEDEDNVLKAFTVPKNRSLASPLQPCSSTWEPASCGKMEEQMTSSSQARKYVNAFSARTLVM
# Summary of the method: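 After 24 h of compound dosing, total RNA from transfected HepG2 cells is reverse-transcribed and the reporter sequences amplified, labeled and separated by capillary electrophoresis. Values come from bidirectional fitting against DMSO.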
# [9] = target: Nuclear respiratory factor 1 (Homo sapiens) (UniProt Q16656); experiment: ATG_NRF1_CIS: Attagene CIS-FACTORIAL HepG2 Assay for human Nuclear Respiratory Factor 1 (NRF1) Orphan Gene (AID 2282987); conditions: HepG2 NRF1 cis-element reporter, Attagene multiplex; actives raise or lower the signal
# Nuclear respiratory factor 1 (Homo sapiens), sequence (Q16656 whole entry, looked up): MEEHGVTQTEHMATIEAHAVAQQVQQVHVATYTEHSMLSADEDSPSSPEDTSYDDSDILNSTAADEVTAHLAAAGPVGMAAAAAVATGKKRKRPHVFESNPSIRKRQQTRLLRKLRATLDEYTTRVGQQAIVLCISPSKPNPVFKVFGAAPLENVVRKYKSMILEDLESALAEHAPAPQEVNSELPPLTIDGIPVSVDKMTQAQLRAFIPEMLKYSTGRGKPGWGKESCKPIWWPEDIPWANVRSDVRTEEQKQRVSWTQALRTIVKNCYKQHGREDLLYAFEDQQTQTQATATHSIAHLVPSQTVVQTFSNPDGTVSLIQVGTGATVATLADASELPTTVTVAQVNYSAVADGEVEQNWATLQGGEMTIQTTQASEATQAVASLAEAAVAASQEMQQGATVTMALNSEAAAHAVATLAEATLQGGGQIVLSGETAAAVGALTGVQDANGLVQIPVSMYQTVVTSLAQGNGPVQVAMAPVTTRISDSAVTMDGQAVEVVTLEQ
# Summary of the method: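 Measured: fluorescent reporter-specific RT-PCR products from transfected HepG2 cells, separated by capillary electrophoresis. Exposure lasted 24 h. Analysis used bidirectional curve fitting with DMSO as negative control.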
# [10] = target: Myc proto-oncogene protein (Homo sapiens) (UniProt P01106); experiment: ATG_Myc_CIS: Attagene CIS-FACTORIAL HepG2 Assay for human Myelocytomatosis (Myc) Proto-Oncogene Transcription Factor (AID 2282990); conditions: HepG2, Attagene cis-reporter transcription factor activity; actives raise or lower the signal
# Myc proto-oncogene protein (Homo sapiens), sequence (P01106 whole entry, looked up): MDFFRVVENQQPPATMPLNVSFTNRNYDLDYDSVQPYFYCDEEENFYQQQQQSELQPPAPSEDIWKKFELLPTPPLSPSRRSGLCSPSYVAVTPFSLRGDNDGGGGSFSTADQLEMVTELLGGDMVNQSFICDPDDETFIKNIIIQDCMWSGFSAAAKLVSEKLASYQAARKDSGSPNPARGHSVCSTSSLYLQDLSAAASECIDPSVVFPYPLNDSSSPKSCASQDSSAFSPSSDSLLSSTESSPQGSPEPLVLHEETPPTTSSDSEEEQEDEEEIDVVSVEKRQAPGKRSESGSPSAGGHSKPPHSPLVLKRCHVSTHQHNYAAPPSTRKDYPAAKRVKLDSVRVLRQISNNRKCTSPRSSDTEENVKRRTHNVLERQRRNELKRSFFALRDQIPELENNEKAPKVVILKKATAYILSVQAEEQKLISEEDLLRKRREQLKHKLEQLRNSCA
# Summary of the method: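 HepG2, transient MRTU transfection (cis promoters, endogenous TFs); 24 h dosing; TriZol RNA → oligo(dT) RT → PCR → 6-FAM primer extension → HpaI cut → CE. Bidirectional fit vs DMSO.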
# [11] = ATG_NF_kB_CIS: Attagene CIS-FACTORIAL HepG2 Assay for human Nuclear Factor Kappa B (NF-kB) (AID 2282991); conditions: HepG2 Attagene cis-factorial NF-kB reporter mRNA; actives raise or lower the signal
# Summary of the method: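 Fluorescence of labelled RT-PCR products separated by capillary electrophoresis gives reporter mRNA levels from transfected HepG2 cells exposed 24 h; values are fitted in both directions relative to DMSO.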
# [12] = ATG_NRF2_ARE_CIS: Attagene CIS-FACTORIAL HepG2 Assay for human Nuclear Factor Erythroid 2 Related Factor 2 (NFR2) response to Antioxidant Response Elements (ARE) (AID 2282992); conditions: HepG2 Attagene ARE/NRF2 reporter, transcription factor activity; actives raise or lower the signal
# Summary of the method: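 Cis-factorial assay: transfected HepG2 reporter library, 24 h dosing, mRNA readout via RT-PCR/CE; DMSO-referenced bidirectional analysis.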
# [13] = target: Cellular tumor antigen p53 (Homo sapiens) (UniProt P04637); experiment: ATG_p53_CIS: Attagene CIS-FACTORIAL HepG2 Assay for human p53 Transcription Factor (AID 2282994); conditions: HepG2 p53 cis-element reporter, Attagene mRNA; actives raise or lower the signal
# Cellular tumor antigen p53 (Homo sapiens), sequence (P04637 whole entry, looked up): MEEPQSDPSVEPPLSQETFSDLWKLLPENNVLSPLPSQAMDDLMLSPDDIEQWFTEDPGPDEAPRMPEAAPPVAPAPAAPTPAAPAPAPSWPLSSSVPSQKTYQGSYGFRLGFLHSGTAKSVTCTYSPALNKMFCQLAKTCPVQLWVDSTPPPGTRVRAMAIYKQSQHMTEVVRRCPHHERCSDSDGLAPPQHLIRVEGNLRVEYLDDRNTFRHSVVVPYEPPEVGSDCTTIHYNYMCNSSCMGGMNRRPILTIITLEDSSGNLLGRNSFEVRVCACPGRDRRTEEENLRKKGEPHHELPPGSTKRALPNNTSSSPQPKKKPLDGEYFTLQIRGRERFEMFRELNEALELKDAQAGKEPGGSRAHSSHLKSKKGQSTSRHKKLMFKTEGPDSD
# Summary of the method: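 Using HepG2 hepatoma cells carrying cis-acting multiplexed reporters, mRNA induction is detected after a 24 h exposure. Gain- and loss-of-signal responses are fitted relative to DMSO-treated cells.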
# [14] = BSK_3C_TissueFactor: BioMAP Diversity Plus: 3C Assay for Tissue Factor Biomarker Activity (AID 2282997); conditions: BioMAP 3C HUVEC, tissue factor biomarker readout; actives raise or lower the signal
# Summary of the method: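 Human vascular primary cells (umbilical vein endothelium) received test chemical; Tissue Factor was determined by ELISA at 24 h, and both gain and loss of signal versus DMSO were fitted.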
# [15] = BSK_3C_uPAR: BioMAP Diversity Plus: 3C Assay for Urokinase-type plasminogen activator receptor (uPAR) Biomarker Activity (AID 2282998); conditions: BioMAP 3C HUVEC, uPAR biomarker ELISA; actives raise or lower the signal
# Summary of the method: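 A multiplexed primary-cell system built on human umbilical vein endothelium was used, with chemical present for 24 h before reading. Cell-surface uPAR was detected by ELISA; signal change in either direction counted against DMSO.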
# [16] = BSK_3C_VCAM1: BioMAP Diversity Plus: 3C Assay for Vascular cell adhesion molecule 1 (VCAM1) Biomarker Activity (AID 2282999); conditions: BioMAP 3C HUVEC, VCAM1 ELISA, cytokine-stimulated; actives raise or lower the signal
# Summary of the method: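 Endothelial cells from human umbilical vein are treated with test chemical. At 24 h, VCAM-1 is measured by ELISA, and responses in either direction are fitted relative to DMSO.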
# [17] = ATG_NFI_CIS: Attagene CIS-FACTORIAL HepG2 Assay for human Nuclear Factor I (NFI) (AID 2282989); conditions: HepG2 cis-regulatory reporter, NFI response element transcription; actives raise or lower the signal
# Summary of the method: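 Cells: human liver HepG2, transiently transfected with promoter-regulated reporter transcription units. Exposure 24 h. Detection: fluorescent RT-PCR products separated by capillary electrophoresis, normalised to DMSO negative control.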
# [18] = ATG_Oct_MLP_CIS: Attagene CIS-FACTORIAL HepG2 Assay for human Octamer-Binding Transcription Factor (Oct) (AID 2282993); conditions: HepG2 Attagene cis-factorial Oct reporter, mRNA; actives raise or lower the signal
# Summary of the method: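 HepG2, transient MRTU transfection, cis promoter elements; 24 h dosing; RT-PCR/CE fluorescence read-out of reporter mRNA; fit both directions vs DMSO.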
compound,measurement,setting,value
O=C(c1ccc(OCCN2CCCCC2)cc1)c1c(-c2ccc(O)cc2)sc2cc(O)ccc12,outcome,[1],inactive
same,outcome,[2],inactive
same,outcome,[3],inactive
same,outcome,[4],inactive
same,outcome,[5],inactive
same,outcome,[6],inactive
same,outcome,[7],inactive
same,AC50,[8],18.5 µM (active)
same,outcome,[8],inactive
same,AC50,[9],19.6 µM (active) and 17.7 µM (active)
same,outcome,[9],inactive
same,outcome,[10],inactive
same,outcome,[11],inactive
same,AC50,[12],6.44 µM (active) [middle of 4 runs]
same,outcome,[12],inactive
same,AC50,[13],9.07 µM (active) and 14.9 µM (active) and 15.1 µM (active)
same,outcome,[13],inactive
same,AC50,[14],34.6 µM (active)
same,AC50,[15],22.3 µM (active)
same,AC50,[16],35.4 µM (active)
O=C(O)C1=NN(c2ccc(S(=O)(=O)O)cc2)C(=O)C1,outcome,[1],inactive
same,outcome,[2],inactive
same,outcome,[3],inactive
same,outcome,[4],inactive
same,outcome,[6],inactive
same,outcome,[7],inactive
same,outcome,[8],inactive
same,outcome,[9],inactive
same,outcome,[17],inactive
same,outcome,[10],inactive
same,outcome,[12],inactive
same,outcome,[18],inactive
same,outcome,[13],inactive
